ChEMBL document CHEMBL3433997, “St. Jude Leishmania screening dataset” (2016)
Values joined by “and” are separate entries in the source; they are usually repeats but may differ in a detail not shown here. Identical values can stand only once.

Tests used:
Format in all cases: functional
[1] = molecular target: Solute carrier family 2, facilitated glucose transporter member 1 (Homo sapiens) (UniProt P11166); test: ST_JUDE_LEISH: Cytotoxicity at 2uM final concentration against transgenic Leishmania Mexicana promastigotes LmGLUT1 that are glucose transport deficient and complemented with the human glucose transporter GLUT1. Activity is measured by DNA content using SYBR green in vitro
[2] = molecular target: Hexose transporter 1 (Plasmodium falciparum) (UniProt O97467); test: ST_JUDE_LEISH: Cytotoxicity at 2uM final concentration against transgenic Leishmania Mexicana promastigotes LmPfHT that are glucose transport deficient and complemented with the Plasmodium falciparum hexose transporter. Activity is measured by DNA content using SYBR green in vitro
[3] = molecular target: Glucose transporter (Leishmania mexicana) (UniProt O61059); test: ST_JUDE_LEISH: Cytotoxicity at 2uM final concentration against transgenic Leishmania Mexicana promastigotes LmGT2 that are glucose transport deficient and complemented with the L. Mexicana glucose transporter 2. Activity is measured by DNA content using SYBR green in vitro

Chain of Solute carrier family 2, facilitated glucose transporter member 1 (Homo sapiens) (P11166 whole entry): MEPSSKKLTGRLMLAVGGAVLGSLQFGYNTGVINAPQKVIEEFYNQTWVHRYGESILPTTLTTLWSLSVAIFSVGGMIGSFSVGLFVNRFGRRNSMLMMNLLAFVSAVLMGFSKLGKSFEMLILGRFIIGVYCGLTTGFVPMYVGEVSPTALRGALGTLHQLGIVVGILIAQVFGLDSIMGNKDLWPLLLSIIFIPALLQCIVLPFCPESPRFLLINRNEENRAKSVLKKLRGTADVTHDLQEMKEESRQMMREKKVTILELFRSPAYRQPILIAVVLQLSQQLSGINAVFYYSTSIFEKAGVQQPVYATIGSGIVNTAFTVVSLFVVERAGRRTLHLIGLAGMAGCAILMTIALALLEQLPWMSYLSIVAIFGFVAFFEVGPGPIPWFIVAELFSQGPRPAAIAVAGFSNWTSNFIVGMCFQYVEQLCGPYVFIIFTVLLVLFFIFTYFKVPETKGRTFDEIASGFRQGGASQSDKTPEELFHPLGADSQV

Structure (SMILES)	inhibition [1]	inhibition [2]	inhibition [3]
O=C(Nc1ccccc1OC(F)(F)F)NC1CCC(CN2CCC(c3c[nH]c4ccccc34)CC2)CC1 (configuration not stated)	2.64% and 17.3%	3.83% and 26.1%	0.62% and 10.3%
CC[C@H]1CN2CC[C@H]1C[C@H]2[C@H](O)c1cc(-c2ccccc2C)nc2ccc(OC)cc12	0.33%	0.37%	-4.71%
Cc1ccc(C)c(C=CC(=O)NC2CCC(CN3CCC(c4c[nH]c5ccccc45)CC3)CC2)c1 (configuration not stated)	1.09% and 15%	1.99% and 11.5%	1.04% and 10.2%
Brc1cnc(NC2=NCCN2)c(Br)c1	2.63%	3.41%	3.27%
CN(c1cc(NC(=O)c2ccccc2)ccn1)C1CCN(Cc2cccc(F)c2)CC1	1.23%	4.2%	2.33%
CCOC(C(=O)OCC1CCCN(C)C1)(c1ccccc1)c1ccccc1 (configuration not stated)	4.97%	4.46%	5.83%
O=C(/C=C/c1ccc(Cl)cc1Cl)NC1CCC(CN2CCC(c3c[nH]c4ccccc34)CC2)CC1 (configuration not stated)	10.9%	13.1%	9.99%
CCCc1cc(O)c2c3c(c(=O)oc2c1)CN(C)CC3	0.29%	0.97%	1.39%
COC(=O)c1ccc(CC(C)NCC(O)c2cccc3ccccc23)cc1 (configuration not stated)	4.9%	3.26%	2.22%
CCCc1cc([C@@H](O)[C@@H]2C[C@@H]3CCN2C[C@@H]3CC)c2ccccc2n1	-0.67%	3.99%	0.11%
O=C(NC1CCC(CN2CCC(c3c[nH]c4ccccc34)CC2)CC1)c1csc(-c2ccc(C(F)(F)F)cc2Cl)n1 (configuration not stated)	10.1%	9.77%	10.2%
CCOC(=O)c1c(C)n(C2CCCCC2)c2cc(Br)c(O)cc12	-0.53%	-0.38%	-0.74%
O=C(NC1CCC(CN2CCC(c3c[nH]c4ccccc34)CC2)CC1)c1cnn(-c2ccccc2)c1-c1ccccc1Cl (configuration not stated)	4.74%	10.3%	3.95%
COCC(=O)N(Cc1cccc(-c2ccc(CNCCc3ccccc3)cc2)c1)C1CCN(Cc2ccccc2)CC1	3.83%	5.42%	2.98%
CNC(=O)c1ccc2[nH]cc(C3CCN(CC4CCN(C(=O)/C=C/c5ccc(Cl)c(Cl)c5)CC4)CC3)c2c1	1.1%	-0.15%	0.08%
CC(Cc1ccc(NC(=O)[C@@H](C)NCCc2cccc(Cl)c2)cc1)NCCc1cccc(Cl)c1 (some centres not stated)	0.67%	2.55%	2.1%
Cc1ccc(/C=C/C(=O)NC2CCC(CN3CCC(c4c[nH]c5ccccc45)CC3)CC2)cc1 (configuration not stated)	0.19% and 4.55%	1.12% and 3.15%	2.44% and 0.47%
CC[C@H]1CN2CC[C@@H]1C[C@H]2[C@H](O)c1cc(-c2ccc(Cl)c(Cl)c2)nc2ccc(O)cc12	-0.36%	-1.15%	-0.47%
CC[C@H]1CN2CC[C@@H]1C[C@@H]2[C@@H](O)c1cc(-c2ccc(F)cc2)nc2ccc(OC)cc12	4.08%	3.07%	5.29%
CCCCCCC(C)(C)c1cc(O)c2c3c(c(=O)oc2c1)CCN(Cc1ccccc1)C3	3.18%	4.84%	8.58%
C=C[C@H]1CN2CC[C@H]1C[C@H]2[C@H](OS(=O)(=O)O)c1ccnc2ccccc12	9.31%	8.07%	9.07%
COc1ccc(C2CNCc3c2cc(OC)c(OC)c3Cl)cc1 (configuration not stated)	4.33%	4.69%	-0.73%
Cc1cc2ccc(CNCCc3ccccc3Br)cc2nc1N	3.28%	2.77%	3.87%

Structure (SMILES)	inhibition [1]	inhibition [2]	inhibition [3]
COc1ccc(CN2CCN(CCOC(c3ccccc3)c3ccccc3)CC2)c(O)c1	3.13%	2.42%	0.74%
CC[C@H]1CN2CC[C@@H]1C[C@H]2[C@H](O)c1ccnc2ccc(OC)cc12	0.79%	0.55%	3.26%
O=C(C=Cc1cccc(Cl)c1Cl)NC1CCC(CN2CCC(c3c[nH]c4ccccc34)CC2)CC1 (configuration not stated)	9.75% and 1.21%	23.6% and 3.22%	11.8% and -0.36%
COCC(=O)N(Cc1ccccc1-c1ccc(CNCCc2ccccc2)cc1)C1CCN(Cc2ccccc2)CC1	0.08%	0.27%	-3.2%
O=C(/C=C/c1ccc(Cl)c(Cl)c1)NC1CCC(N2CCC(c3c[nH]c4ccccc34)CC2)CC1 (configuration not stated)	26%	6.98%	4.41%
CCCc1c(C(=O)NC2CCC(CN3CCC(c4c[nH]c5ccccc45)CC3)CC2)cnn1-c1c(Cl)cc(Cl)cc1Cl (configuration not stated)	4.74%	3.29%	3.07%
CCCCCCC(C)(C)c1cc(O)c2c(c1)OC(C)(C)c1ccncc1-2	1.05%	0.83%	3.15%
CC(Cc1ccc(NC(=O)[C@H](C)NCCc2cccc(Cl)c2)cc1)NCCc1cccc(Cl)c1 (some centres not stated)	2.86%	0.1%	0.22%
CCCCCCc1cc(O)c2c3c(c(=O)oc2c1)CCN(C)C3	7.26%	4.97%	6.76%
CCN1CC=C(c2c[nH]c3ccccc23)CC1	0.74%	1.07%	0.73%
CN1CC=C(c2c[nH]c3ccc(OCc4ccccc4)cc23)CC1	16.2%	14.4%	14.7%
OC(CNC12CC3CC(CC(C3)C1)C2)c1cccc(C(F)(F)F)c1 (configuration not stated)	-1.52%	-1.19%	-0.45%
O=C(/C=C/c1ccc(Cl)c(Cl)c1)NCCCCCN1C2CCC1CC(c1c[nH]c3ccc(O)cc13)C2 (configuration not stated)	0.54% and -0.84%	2.4% and -2.77%	-3.07% and -2.2%
COc1cc(C=CC(=O)N2CCC(CN3CCC(c4c[nH]c5ccccc45)CC3)CC2)cc(OC)c1	2.61%	0.72%	-2.69%
CC(C)CNCc1cccc(-c2cccc(CN(C(=O)c3cccs3)C3CCN(Cc4ccccc4)CC3)c2)c1	11.3%	7.75%	6.04%
COC(=O)/C=C/c1ccc(CC(C)NCC(O)c2cccc(C(F)(F)F)c2)cc1 (configuration not stated)	0.9% and -0.04%	-2.11% and 0.7%	-1.59% and -0.73%
CC(C)NC(=O)Cn1cc(C2CCN(CC3CCN(C(=O)/C=C/c4ccc(Cl)c(Cl)c4)CC3)CC2)c2ccccc21	1.44%	0.25%	1.41%
Cc1[nH]c2ccccc2c1C1=CCN(CCCCCC23CCCc4cccc(c42)NC3=O)CC1 (configuration not stated)	2.18%	2.47%	3.51%
CC(=O)N(Cc1cccc(-c2ccc(CNCCc3ccccc3)cc2)c1)C1CCN(Cc2ccccc2)CC1	4.3%	5.39%	2.97%
CCCc1c(C(=O)NC2CCC(CN3CCC(c4c[nH]c5ccccc45)CC3)CC2)cnn1-c1ccccc1 (configuration not stated)	3.14%	1.15%	1.83%
O=C(Nc1ccc(Cl)c(Cl)c1)N1CCC(CN2CCC(c3c[nH]c4ccccc34)CC2)CC1	6.13%	5.01%	4.11%
Cc1ccccc1CNCC(O)c1cccc(C(F)(F)F)c1 (configuration not stated)	1.72%	2.2%	-1.33%
COc1cc(NC(=O)c2nn(CCCN3CCC4(CC3)C(=O)NCN4c3ccccc3)cc2-c2ccc(Cl)c(Cl)c2)cc(OC)c1OC	-0.06%	8.62%	0.13%

Structure (SMILES)	inhibition [1]	inhibition [2]	inhibition [3]
CCCCC/C=C/C(=O)NC1CCC(CN2CCC(c3c[nH]c4ccccc34)CC2)CC1 (configuration not stated)	2.84%	2.43%	4.05%
COc1cc(NCCCNC(=O)c2cn(Cc3ccccc3)c3ccccc23)nc2ccccc12	-0.26%	-0.48%	-1.02%
O=C(/C=C/c1ccc(Cl)c(Cl)c1)NC1C2CCC1CC(CN1CCC(c3c[nH]c4ccccc34)CC1)C2 (configuration not stated)	3.31%	4.24%	2.44%
CC(=O)N(Cc1ccc(-c2ccc(CNCCc3ccccc3)cc2)cc1)C1CCN(Cc2ccccc2)CC1	1.67%	1.69%	1.11%
C[C@@H]1C[C@@H]([C@H](O)CC2CC(=O)NC(=O)C2)C(=O)[C@@H](C)C1	90%	90.8%	88.7%
O=C(Nc1ccccc1C(F)(F)F)NC1CCC(CN2CCC(c3c[nH]c4ccccc34)CC2)CC1 (configuration not stated)	7.14% and 3.61%	4.94% and 7.06%	2.99% and -1.24%
CC[C@H]1CN2CC[C@H]1C[C@H]2[C@H](OC(=O)c1ccccc1)c1cc(C#N)nc2ccc(OC)cc12	1.81%	-0.58%	0.6%
COc1ccc(OC)c(C(O)CNC(C)C)c1 (configuration not stated)	1.92%	2.47%	0.42%
C/C=C1\CN2CC[C@H]1C[C@H]2[C@H](O)c1ccnc2ccc(OC)cc12	10% and 3.4%	9.89% and 3.71%	9.9% and 2.84%
COC(=O)c1ccc(CC(C)NCC(O)c2cccc(C(F)(F)F)c2)cc1C (configuration not stated)	0.54%	1.8%	0.87%
O=C(/C=C/c1ccc(Cl)c(Cl)c1)NC1CCC(N2CCC(c3c[nH]c4ccc(O)cc34)CC2)CC1 (configuration not stated)	1.81%	1.52%	2.5%
C=C[C@H]1CN2CC[C@H]1C[C@H]2[C@H](O)c1cc(/C=C/c2ccc(F)cc2)nc2ccc(OC)cc12	2.95%	0.72%	2.4%
O=C(/C=C/c1ccc(Cl)c(Cl)c1)N1CCC(CN2CCC(c3c[nH]c4ccc(O)cc34)CC2)CC1	1.04%	-0.44%	4.21%
Cc1[nH]c2ccccc2c1C1=CCN(CCCCCNC(=O)/C=C/c2ccc(Cl)c(Cl)c2)CC1	5.3%	5.72%	5.48%
O=C(Nc1cc(C(F)(F)F)cc(C(F)(F)F)c1)NC1CCC(CN2CCC(c3c[nH]c4ccccc34)CC2)CC1 (configuration not stated)	-2.79% and 4.32%	-1.6% and 4.26%	-0.26% and 2.03%
O=C(CNC1CCCCC1)c1ccc(O)c(O)c1	75.2%	87.1%	77.4%
N=c1c2c(n(Cc3ccc(Cl)cc3Cl)c3c1CCC3)CCCC2	17.8%	26.7%	6.7%
O=C(Nc1ccc(Oc2ccccc2)cc1)N1CCC(CN2CCC(c3c[nH]c4ccccc34)CC2)CC1	1.64%	2.58%	-1.12%
COc1cc(C(=O)NC2CCC(CN3CCC(c4c[nH]c5ccccc45)CC3)CC2)cc(Cl)n1 (configuration not stated)	1.3%	-0.71%	2.31%
Cc1[nH]c2cc(Cl)ccc2c1C1=CCN(CCCCC2(C)C(=O)Nc3ccccc32)CC1 (configuration not stated)	2.01%	0.91%	1.15%
CC(=O)Nc1ccc(OCCN(CC(C)(C)C)c2ccc(C#N)c(C(F)(F)F)c2)c(Cl)c1	4.2%	5.82%	3.22%
CS(=O)(=O)Nc1ccc2[nH]cc(C3CCN(CC4CCC(NC(=O)/C=C/c5ccccc5Cl)CC4)CC3)c2c1 (configuration not stated)	-1.96%	1.23%	-0.23%
CNCCCN(C)C(=O)Oc1c(Br)c(C)nc(C)c1-c1ccc(Oc2ccc(OC(F)(F)F)cc2)cc1	-0.18%	-3.25%	-1.27%
